According to PubChem BioAssay (NCATS):
Inconclusive results are not listed. Activity calls are given as the source filed them. Calls come from the whole dose curve; as a rule, active = well fitted inhibition curve with a large enough effect; inconclusive = small, poorly fitted or top-dose-only effect; inactive = no such curve, though single readings can be large or run the other way.

Assay: BET inhibitor-based combinations targeting novel dependencies in MECOM-rearranged (r) AML: OCI-AML3 cell line (AID 2202232); note: nearly all actives have a fitted effect of over 35% in size
Conditions: CellTiter-Glo luminescence, 48 h; Potency: OCI-AML3 viability; series mostly up to 46 µM; viability (% of control): at the top concentration
Excerpt: Ecotropic viral insertion site 1 (EVI1) is located on chromosome 3q26.2 as part of the MECOM (MDS and EVI1 complex) locus. Under normal hematopoiesis, EVI1 is a regulator of hematopoietic stem cell maintenance and self-renewal and EVI1 levels decrease as the cells differentiate. In approximately 5-10% of de novo acute myeloid leukemia (AML) EVI1 is aberrantly expressed, including Chromosomal inv(3)(q21;q26.2) or t(3;3)(q21;q26.2) alterations (MECOM-r) that account for about 50% of AML with EVI1 overexpression 31. AMLs with high levels of EVI1 have a poor prognosis and an overall survival time averaging between 10-14 months. EVI1 overexpression confers resistance in leukemia cells, highlighting the need to develop new targeted therapies for EVI1 overexpressing AMLs.
Here, we performed an unbiased chemical drug screening by evaluating the single agent activity of a collection of 2,480 oncology-focused, approved and investigational drugs (NCATS Mechanism Interrogation Plates, MIPE v5.0) against a panel of seven AML cell lines. These included four MECOM-r cell-lines (AML-191, AML-194, UCSD-AML1 and HNT-34) and three non-MECOM-r AMLs (MV4-11, OCI-AML3 and SET-2). Exploiting the mechanistic redundancy built in the library, we identified target-level sensitivities in MECOM-r AML cells and relative activity as compared to other AML subtypes.
A collection of 2480 mechanistically annotated dugs (MIPE v5.0) was used to screen four 3q26.2 rearranged AML cell lines and three non-3q26.2 rearranged AML cell lines. This library purposely exploits redundancy by including multiple inhibitors of key onco-targets, while simultaneously encompassing mechanistic diversity, targeting more than 800 distinct mechanisms of action. Briefly, cells were seeded in 5 uL of growth media using a Multidrop Combi dispenser into 1536 well white polystyrene tissue culture treated plates (Corning) at a density of 500cells/well. For each cell-line, for each of the 2480 drugs in MIPE v5.0 library, an 11-point dose curve was generated via a 1536 pin-tool. Plates were incubated for 48 hr at standard incubator conditions, covered by a stainless steel gasketed lid to prevent evaporation. Cell viability was determined by luminescence based, Cell Titer Glo assay (Promega). In detail, 3 uL of Cell Titer Glo were added to each well and plates were incubated at room temperature for 15 min with a stainless-steel lid in place. Luminescence readings were taken using a Viewlux (PerkinElmer) with a 2 s exposure time per plate. Compound dose-response curves were normalized to DMSO and empty well controls on each plate. Quantitative drug activity data from dose-response curves was determined utilizing area Under the Curve (AUC) and Z-transformed AUC (Z-AUC, a mean-centering transformation applied to each individual cell-line screened).
Potency is the fitted concentration of half-maximal effect.

SMILES	viability (% of control)	Potency
CC(C(=O)O)c1cccc(C(=O)c2ccccc2)c1 (stereo not given)	113% (inactive)	–
NC(=O)[C@H]1CCS[C@@H]2C[C@]3(CCCN3C(=O)Cc3ccc(NC(=O)COc4ccc(Cl)cc4Cl)cc3)C(=O)N12	–	9.34 µM (active)
CN1CCC(=C2c3ccccc3CC(=O)c3sccc32)CC1	–	18.6 µM (active)
O=P(O)(O)C(O)(Cc1cccnc1)P(=O)(O)O	141% (inactive)	–
CN1C(C(=O)Nc2ccccn2)=C(O)c2ccccc2S1(=O)=O	104% (inactive)	–
COC1CCC(C(=O)c2ccc3nc4c(cc3c2)CCCO4)CC1 (stereo not given)	94.1% (inactive)	–
COc1cc2c(Nc3ccc(NC(=O)c4ccccc4)cc3)ncnc2cc1OCCCN1CCOCC1	–	18.6 µM (active)
Cc1c(NC(=O)c2ccc(C(C)(C)C)cc2)cccc1-c1cn(C)c(=O)c(Nc2ccc(C(=O)N3CCOCC3)cc2)n1	72.8% (inactive)	–
O=c1[nH]cnc2[nH]ncc12	107% (inactive)	–
CO[C@@H]1COCC[C@@H]1N[C@@H]1CC[C@@](C(=O)N2CCc3ncc(C(F)(F)F)cc3C2)(C(C)C)C1	118% [at 15.6 µM] (inactive)	–
C=CC(=O)Nc1cccc(Nc2nc(Nc3ccc(NC4CN(CCF)C4)cc3OC)ncc2C(F)(F)F)c1	–	16.6 µM (active)
CC[C@@H]1C(=O)N(C)c2cnc(Nc3ccc(C(=O)NC4CCN(C)CC4)cc3OC)nc2N1C1CCCC1	–	0.0525 µM (active)
COC(=O)C1=C(C)NC(C)=C(C(=O)OCCN2CCN(C(c3ccccc3)c3ccccc3)CC2)C1c1cccc([N+](=O)[O-])c1 (stereo not given)	–	20.9 µM (active)
CCc1cncnc1N1CCN(Cc2nc3ccc(C(F)(F)F)cc3[nH]2)CC1	–	11.8 µM (active)
COc1nccc(-c2c(-c3ccc(F)cc3)ncn2C2CCC(O)CC2)n1 (stereo not given)	–	18.6 µM (active)
NS(=O)(=O)c1cc2c(cc1Cl)NC=NS2(=O)=O	133% (inactive)	–
NC(=O)c1noc([C@H](CCCC2CCCCC2)CC(=O)NO)n1	–	14.8 µM (active)
NC(=NCCCCCCN=C(N)N=C(N)Nc1ccc(Cl)cc1)N=C(N)Nc1ccc(Cl)cc1	–	18.6 µM (active)
N#Cc1ccnc(N2C(=O)CC[C@H]2C(=O)N(c2cncc(F)c2)[C@H](C(=O)NC2CC(F)(F)C2)c2ccccc2Cl)c1	114% (inactive)	–
CCOC(=O)[C@H](CCc1ccccc1)N[C@@H](C)C(=O)N1CCC[C@H]1C(=O)O	88.7% (inactive)	–

SMILES	viability (% of control)	Potency
CN1CCN2c3ncccc3Cc3ccccc3C2C1 (stereo not given)	109% (inactive)	–
C[C@@H]1C(=O)O[C@H]2CC34[C@H]5C[C@@H](C(C)(C)C)C36[C@H](OC(=O)[C@@H]6O)O[C@@]4(C(=O)O5)[C@]21O (stereo not given in full)	0.393% (inactive)	–
Nc1ncnc2ccccc12	113% (inactive)	–
c1cc(-c2cnn3cc(-c4ccc(N5CCNCC5)cc4)cnc23)c2cccnc2c1	–	16.6 µM (active)
COc1ccc([C@@H]2CNC(=O)C2)cc1OC1CCCC1	107% (inactive)	–
O=C(O)C(=O)Nc1cccc(-c2nn[nH]n2)c1	110% (inactive)	–
COc1c(N2CCNC(C)C2)c(F)cc2c(=O)c(C(=O)O)cn(C3CC3)c12 (stereo not given)	106% (inactive)	–
O=P(O)(O)C(O)(Cn1ccnc1)P(=O)(O)O	121% [at 5.12 µM] (inactive)	–
CC1CNc2c(cccc2S(=O)(=O)N[C@@H](CCCN=C(N)N)C(=O)N2CC[C@@H](C)C[C@@H]2C(=O)O)C1 (stereo not given in full)	107% (inactive)	–
CC(C)(C)C(=O)Oc1ccc(S(=O)(=O)Nc2ccccc2C(=O)NCC(=O)O)cc1	84.8% (inactive)	–
Cc1ccc(C(N)=O)cc1Nc1nccc(-c2cn(C(C)C)c3cnccc23)n1	–	7.42 µM (active)
CC(C)[C@H](CO)Nc1nc(Nc2ccc(C(=O)O)c(Cl)c2)c2ncn(C(C)C)c2n1	95.1% (inactive)	–
CN(C)C/C=C/C(=O)Nc1cccc(C(=O)Nc2cccc(Nc3ncc(Cl)c(-c4c[nH]c5ccccc45)n3)c2)c1	–	0.166 µM (active)
c1nc2nc(Nc3ccc(N4CCOCC4)cc3)nc(NC3CCCCC3)c2[nH]1	–	3.32 µM (active)
NC(=O)c1ncn([C@@H]2O[C@H](CO)[C@@H](O)[C@H]2O)c1O	51.9% (inactive)	–
CC1=C(C(=O)Nc2cc3cn[nH]c3cc2F)C(c2ccc(Cl)cc2F)N=C(c2ccnc(Cl)c2)N1 (stereo not given)	–	16.6 µM (active)
Cc1cn2cc(C(=O)N(C)CCO)cc(N[C@@H]3CCOc4cccc(C)c43)c2n1	114% (inactive)	–
NCCOc1cc(C(=O)Nc2cc(OCCN)c3ccccc3n2)nc(C(=O)Nc2cc(OCCN)c3ccccc3n2)c1	84.5% (inactive)	–
NS(=O)(=O)c1cc2c(cc1Cl)NC(C(Cl)Cl)NS2(=O)=O (stereo not given)	–	16.6 µM (active)
O=c1c(O)c(-c2cc(O)c(O)c(O)c2)oc2cc(O)cc(O)c12	108% (inactive)	–
